Results as given in the supplement of paper PMC10849652.
About 7,900 targets were measured; listed, in parts, are those with a hit and a random draw of the rest. About 0.6% of all pairs of compound and target were hits.

Key:
Assay in all cases: log2 fold change, soluble protein after heating vs DMSO (PISA); higher = thermal stabilisation; K562 cells, 10 uM, 30 min; active = over 0.2 and 3.5 SD of the protein, either way, in both replicates (recomputed)
saracatinib = compound: CN1CCN(CCOc2cc(OC3CCOCC3)c3c(Nc4c(Cl)ccc5c4OCO5)ncnc3c2)CC1 [saracatinib]
Method in brief: (§1)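 K562 cells at 2×10^6 cells/mL were given 10 μM compound for 30 min. Aliquots then went through 3 min of heating across 48°C-58°C, were pooled, and were extracted in PBS with 0.5% NP-40 at 4°C, and the supernatant after 21,000xg for 90 min was quantified by TMTpro 16plex LC-MS/MS with channel sums equalised. Thermal stability relative to control samples, from duplicates, is given as log2 fold change.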

Tubastatin A = compound: CN1CCc2c(c3ccccc3n2Cc2ccc(C(=O)NO)cc2)C1 [Tubastatin A]
Method in brief: as §1

rucaparib = compound: CNCc1ccc(-c2[nH]c3cc(F)cc4c3c2CCNC4=O)cc1 [rucaparib]
Method in brief: as §1

[1] = compound: CNc1nc(-c2ccc3c(N)n[nH]c3c2)cc(N2C[C@@H](C(=O)NC3CCCCC3)CC[C@H]2C)n1
Method in brief: as §1

encorafenib = compound: COC(=O)N[C@@H](C)CNc1nccc(-c2cn(C(C)C)nc2-c2cc(Cl)cc(NS(C)(=O)=O)c2F)n1 [encorafenib]
Method in brief: as §1

pictilisib = compound: CS(=O)(=O)N1CCN(Cc2cc3nc(-c4cccc5[nH]ncc45)nc(N4CCOCC4)c3s2)CC1 [pictilisib]
Method in brief: as §1

alvocidib = compound: CN1CC[C@H](c2c(O)cc(O)c3c(=O)cc(-c4ccccc4Cl)oc23)[C@H](O)C1 [alvocidib]
Method in brief: as §1

[2] = compound: CNC(=O)C1=CC=CC=C1NC2=NC(=NC=C2Cl)NC3=C(C=C(C=C3)N4CCOCC4)OC
Method in brief: as §1

[3] = compound: COC1=CC=C(C=C1)CN2C=CC3=C2C=C(C=C3)C(=O)NO
Method in brief: as §1

zotarolimus = compound: CO[C@H]1C[C@@H]2CC[C@@H](C)[C@@](O)(O2)C(=O)C(=O)N2CCCC[C@H]2C(=O)O[C@H]([C@H](C)C[C@@H]2CC[C@H](n3cnnn3)[C@H](OC)C2)CC(=O)[C@H](C)/C=C(\C)[C@@H](O)[C@@H](OC)C(=O)[C@H](C)C[C@H](C)/C=C/C=C/C=C/1C [zotarolimus]
Method in brief: as §1

alisertib = compound: COc1cc(Nc2ncc3c(n2)-c2ccc(Cl)cc2C(c2c(F)cccc2OC)=NC3)ccc1C(=O)O [alisertib]
Method in brief: as §1

[4] = compound: COc1cc2nc(-c3cc(F)ccc3O)nc(N[C@@H]3CNC[C@H]3C(C)(C)O)c2cc1OC
Method in brief: as §1

gefitinib = compound: COc1cc2ncnc(Nc3ccc(F)c(Cl)c3)c2cc1OCCCN1CCOCC1 [gefitinib]
Method in brief: as §1

[5] = compound: COc1cccc2cc(-c3nc([C@H]4CC[C@H](C(=O)O)CC4)n4ncnc(N)c34)[nH]c12
Method in brief: as §1

lapatinib = compound: CS(=O)(=O)CCNCc1ccc(-c2ccc3ncnc(Nc4ccc(OCc5cccc(F)c5)c(Cl)c4)c3c2)o1 [lapatinib]
Method in brief: as §1

idasanutlin = compound: COc1cc(C(=O)O)ccc1NC(=O)[C@@H]1N[C@@H](CC(C)(C)C)[C@](C#N)(c2ccc(Cl)cc2F)[C@H]1c1cccc(Cl)c1F [idasanutlin]
Method in brief: as §1

sotrastaurin = compound: CN1CCN(c2nc(C3=C(c4c[nH]c5ccccc45)C(=O)NC3=O)c3ccccc3n2)CC1 [sotrastaurin]
Method in brief: as §1

defactinib = compound: CNC(=O)c1ccc(Nc2ncc(C(F)(F)F)c(NCc3nccnc3N(C)S(C)(=O)=O)n2)cc1 [defactinib]
Method in brief: as §1

[6] = compound: COC(=O)[C@H](CCSC)NC(=O)C1=C(C=C(C=C1)NC[C@H](CS)N)C2=CC=CC=C2
Method in brief: as §1

filanesib = compound: CON(C)C(=O)N1N=C(c2cc(F)ccc2F)S[C@@]1(CCCN)c1ccccc1 [filanesib]
Method in brief: as §1

Measured: log2 fold change

RPS3 (UniProt E9PJN9)
inactive: saracatinib -0.069 | Tubastatin A 0.105 | rucaparib 0.064 | [1] -0.028 | encorafenib 0.052 | pictilisib 0.129

RBMY1E (UniProt A6NEQ0)
Sequence of UniProt A6NEQ0 (A6NEQ0 whole entry, looked up): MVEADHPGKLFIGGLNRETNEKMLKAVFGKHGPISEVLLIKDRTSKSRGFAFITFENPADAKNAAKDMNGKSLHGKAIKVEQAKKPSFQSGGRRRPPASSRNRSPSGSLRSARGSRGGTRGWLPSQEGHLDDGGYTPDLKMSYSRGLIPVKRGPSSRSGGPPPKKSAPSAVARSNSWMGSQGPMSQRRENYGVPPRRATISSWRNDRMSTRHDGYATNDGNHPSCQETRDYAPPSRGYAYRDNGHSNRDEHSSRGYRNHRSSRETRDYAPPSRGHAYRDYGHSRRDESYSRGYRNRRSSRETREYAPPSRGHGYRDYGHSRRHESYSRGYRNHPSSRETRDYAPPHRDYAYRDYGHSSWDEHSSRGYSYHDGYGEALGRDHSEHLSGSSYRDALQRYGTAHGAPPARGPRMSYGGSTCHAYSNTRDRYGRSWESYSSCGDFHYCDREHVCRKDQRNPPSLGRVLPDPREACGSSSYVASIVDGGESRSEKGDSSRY
inactive: alvocidib -0.015 | Tubastatin A 0.016 | [2] -0.049 | rucaparib -0.055 | encorafenib 0.182 | [3] 0.078 | zotarolimus 0.083 | alisertib -0.035 | gefitinib -0.07 | [5] 0.126 | lapatinib 0.044 | pictilisib 0.015
active: [4] -0.476

RNF41 (UniProt Q9H4P4)
Sequence of UniProt Q9H4P4 (Q9H4P4 whole entry, looked up): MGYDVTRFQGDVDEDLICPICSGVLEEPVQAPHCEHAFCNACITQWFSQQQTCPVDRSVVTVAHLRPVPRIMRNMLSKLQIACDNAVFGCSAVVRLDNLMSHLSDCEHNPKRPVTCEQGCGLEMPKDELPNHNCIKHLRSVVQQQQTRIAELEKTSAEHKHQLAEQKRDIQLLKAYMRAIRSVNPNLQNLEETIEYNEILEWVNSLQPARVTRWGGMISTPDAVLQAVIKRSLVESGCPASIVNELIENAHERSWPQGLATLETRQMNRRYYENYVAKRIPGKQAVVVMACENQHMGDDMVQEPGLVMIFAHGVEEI
inactive: rucaparib -0.087 | encorafenib -0.016 | idasanutlin -0.031

RUNX1 isoform 8 (UniProt Q01196)
Sequence of UniProt Q01196 (Q01196 whole entry, looked up): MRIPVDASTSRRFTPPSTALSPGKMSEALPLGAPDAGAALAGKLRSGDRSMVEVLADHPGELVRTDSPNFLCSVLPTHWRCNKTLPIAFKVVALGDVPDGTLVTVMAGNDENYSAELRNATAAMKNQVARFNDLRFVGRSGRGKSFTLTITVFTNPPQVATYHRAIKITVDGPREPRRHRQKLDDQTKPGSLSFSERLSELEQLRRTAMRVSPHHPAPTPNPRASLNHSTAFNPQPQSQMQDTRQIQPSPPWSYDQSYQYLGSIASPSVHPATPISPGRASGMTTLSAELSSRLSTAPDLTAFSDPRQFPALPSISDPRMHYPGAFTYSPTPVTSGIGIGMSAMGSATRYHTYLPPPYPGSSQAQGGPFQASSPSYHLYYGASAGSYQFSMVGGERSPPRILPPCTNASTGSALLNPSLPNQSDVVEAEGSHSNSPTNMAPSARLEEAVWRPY
inactive: saracatinib -0.025 | sotrastaurin -0.132 | [2] -0.046 | defactinib 0.01 | rucaparib 0.024 | [1] 0.014 | encorafenib 0.183 | [6] 0.047 | [3] -0.055 | filanesib -0.084 | idasanutlin 0.075 | alisertib -0.292 | [4] 0.053 | gefitinib -0.074 | [5] -0.011 | lapatinib -0.001 | pictilisib 0.24

SDC3 (UniProt O75056)
inactive: saracatinib -0.251 | sotrastaurin -0.074 | alvocidib 0.051 | Tubastatin A 0.163 | defactinib -0.004 | rucaparib -0.513 | [1] 0.036 | encorafenib 0.125 | [6] 0.034 | filanesib 0.081 | zotarolimus -0.045 | idasanutlin 0.166 | gefitinib 0.115 | pictilisib -0.674

SH3PXD2B (UniProt A1X283)
inactive: sotrastaurin -0.017 | alvocidib -0.047 | Tubastatin A -0.013 | [2] 0.061 | defactinib 0.013 | rucaparib 0.238 | encorafenib 0.011 | [6] 0.359 | filanesib -0.06 | zotarolimus -0.003 | idasanutlin -0.174 | alisertib -0.02 | gefitinib 0.149 | [5] -0.037 | pictilisib 0.162

SLC1A3 (UniProt P43003)
Sequence of UniProt P43003 (P43003 whole entry, looked up): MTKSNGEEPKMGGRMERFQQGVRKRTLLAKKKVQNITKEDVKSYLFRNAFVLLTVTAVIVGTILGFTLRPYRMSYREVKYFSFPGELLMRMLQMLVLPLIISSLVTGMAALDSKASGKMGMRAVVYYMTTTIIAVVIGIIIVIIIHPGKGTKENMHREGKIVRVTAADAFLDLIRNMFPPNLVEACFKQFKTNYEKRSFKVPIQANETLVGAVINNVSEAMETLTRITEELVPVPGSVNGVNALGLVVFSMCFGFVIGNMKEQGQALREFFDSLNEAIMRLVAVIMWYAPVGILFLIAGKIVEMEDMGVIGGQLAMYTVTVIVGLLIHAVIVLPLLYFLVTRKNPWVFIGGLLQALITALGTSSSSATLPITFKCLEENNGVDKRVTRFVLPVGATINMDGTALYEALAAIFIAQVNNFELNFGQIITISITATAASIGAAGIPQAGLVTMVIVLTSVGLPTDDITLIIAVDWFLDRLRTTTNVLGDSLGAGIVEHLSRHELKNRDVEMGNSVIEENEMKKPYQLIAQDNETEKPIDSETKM
active: [1] 0.481
inactive: saracatinib 0.277 | alvocidib 0.056 | Tubastatin A -0.157 | [2] -0.034 | defactinib -0.013 | rucaparib 0.027 | encorafenib 0.072 | [6] 0.106 | zotarolimus -0.097 | idasanutlin 0 | alisertib 0.017 | [4] 0.118 | gefitinib -0.023 | [5] 0.012 | lapatinib -0.03 | pictilisib 0.02

RNF26 (UniProt Q9BY78)
Sequence of UniProt Q9BY78 (Q9BY78 whole entry, looked up): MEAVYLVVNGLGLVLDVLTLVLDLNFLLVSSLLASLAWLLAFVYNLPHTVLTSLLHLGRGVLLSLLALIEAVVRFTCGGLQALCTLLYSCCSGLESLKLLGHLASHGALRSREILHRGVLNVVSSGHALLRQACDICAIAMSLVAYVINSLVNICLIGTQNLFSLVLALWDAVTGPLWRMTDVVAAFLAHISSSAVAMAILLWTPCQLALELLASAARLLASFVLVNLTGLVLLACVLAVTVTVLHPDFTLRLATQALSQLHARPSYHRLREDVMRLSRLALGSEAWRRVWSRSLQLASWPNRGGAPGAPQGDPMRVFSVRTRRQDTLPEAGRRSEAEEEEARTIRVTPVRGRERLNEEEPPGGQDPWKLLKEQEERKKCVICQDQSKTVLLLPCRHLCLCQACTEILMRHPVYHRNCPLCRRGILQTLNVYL
inactive: defactinib 0.119 | [6] 0.292 | pictilisib 0.065

RPS19 (UniProt M0R2L9)
inactive: Tubastatin A -0.186 | idasanutlin -0.034 | alisertib -0.463 | [4] -0.158 | gefitinib 0.375 | [5] -0.331 | lapatinib -0.341

RNF185 (UniProt Q96GF1)
Sequence of UniProt Q96GF1 (Q96GF1 whole entry, looked up): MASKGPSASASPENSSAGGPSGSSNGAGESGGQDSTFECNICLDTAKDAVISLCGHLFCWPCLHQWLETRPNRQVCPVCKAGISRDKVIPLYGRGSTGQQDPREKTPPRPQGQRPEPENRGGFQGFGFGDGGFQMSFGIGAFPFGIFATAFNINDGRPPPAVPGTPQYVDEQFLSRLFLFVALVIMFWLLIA
inactive: alvocidib -0.003 | Tubastatin A 0.011 | [2] 0.001 | defactinib -0.023 | rucaparib 0.006 | encorafenib -0.094 | [6] 0.125 | zotarolimus 0.117 | idasanutlin -0.143 | alisertib -0.145 | [4] -0.175 | gefitinib 0.007 | [5] -0.016 | lapatinib -0.111 | pictilisib 0.076

SAFB2 (UniProt K7EQU4)
inactive: [3] 0.115 | gefitinib -0.126

RELA (UniProt Q04206)
Sequence of UniProt Q04206 (Q04206 whole entry, looked up): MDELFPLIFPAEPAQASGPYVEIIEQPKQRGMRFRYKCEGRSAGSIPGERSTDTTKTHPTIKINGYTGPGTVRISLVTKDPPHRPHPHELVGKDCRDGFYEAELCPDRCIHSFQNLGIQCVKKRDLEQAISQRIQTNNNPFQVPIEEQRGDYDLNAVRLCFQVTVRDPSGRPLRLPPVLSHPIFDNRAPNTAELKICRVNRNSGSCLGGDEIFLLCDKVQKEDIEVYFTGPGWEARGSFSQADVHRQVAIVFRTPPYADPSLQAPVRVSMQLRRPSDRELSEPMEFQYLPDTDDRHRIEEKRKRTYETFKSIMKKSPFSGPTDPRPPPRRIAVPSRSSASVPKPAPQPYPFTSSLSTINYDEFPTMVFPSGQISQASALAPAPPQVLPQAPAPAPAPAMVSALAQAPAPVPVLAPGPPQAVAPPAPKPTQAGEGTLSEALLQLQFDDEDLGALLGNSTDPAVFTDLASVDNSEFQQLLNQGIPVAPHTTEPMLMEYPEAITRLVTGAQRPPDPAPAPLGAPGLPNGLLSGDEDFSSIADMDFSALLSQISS
inactive: saracatinib 0.027 | sotrastaurin -0.036 | Tubastatin A -0.017 | [2] 0.032 | defactinib -0.077 | rucaparib -0.026 | [1] -0.029 | encorafenib 0.044 | [6] -0.011 | [3] 0.025 | filanesib -0.002 | zotarolimus 0.024 | idasanutlin -0.039 | alisertib -0.028 | [4] -0.031 | gefitinib 0.023 | [5] 0.005 | lapatinib 0.012 | pictilisib -0.007

SF3B5 (UniProt Q9BWJ5)
Sequence of UniProt Q9BWJ5 (Q9BWJ5 whole entry, looked up): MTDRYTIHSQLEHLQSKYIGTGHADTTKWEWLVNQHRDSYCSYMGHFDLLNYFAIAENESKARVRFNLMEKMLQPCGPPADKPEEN
inactive: saracatinib -0.382 | sotrastaurin 0.055 | Tubastatin A 0.048 | [2] 0.023 | defactinib -0.039 | rucaparib 0.086 | [1] -0.015 | encorafenib -0.025 | [6] 0.061 | [3] 0.19 | filanesib 0.2 | idasanutlin 0.085 | alisertib -0.122 | [4] -0.026 | gefitinib 0.027 | [5] 0.044 | lapatinib -0.051 | pictilisib -0.069

RBM6 (UniProt P78332)
Sequence of UniProt P78332 (P78332 whole entry, looked up): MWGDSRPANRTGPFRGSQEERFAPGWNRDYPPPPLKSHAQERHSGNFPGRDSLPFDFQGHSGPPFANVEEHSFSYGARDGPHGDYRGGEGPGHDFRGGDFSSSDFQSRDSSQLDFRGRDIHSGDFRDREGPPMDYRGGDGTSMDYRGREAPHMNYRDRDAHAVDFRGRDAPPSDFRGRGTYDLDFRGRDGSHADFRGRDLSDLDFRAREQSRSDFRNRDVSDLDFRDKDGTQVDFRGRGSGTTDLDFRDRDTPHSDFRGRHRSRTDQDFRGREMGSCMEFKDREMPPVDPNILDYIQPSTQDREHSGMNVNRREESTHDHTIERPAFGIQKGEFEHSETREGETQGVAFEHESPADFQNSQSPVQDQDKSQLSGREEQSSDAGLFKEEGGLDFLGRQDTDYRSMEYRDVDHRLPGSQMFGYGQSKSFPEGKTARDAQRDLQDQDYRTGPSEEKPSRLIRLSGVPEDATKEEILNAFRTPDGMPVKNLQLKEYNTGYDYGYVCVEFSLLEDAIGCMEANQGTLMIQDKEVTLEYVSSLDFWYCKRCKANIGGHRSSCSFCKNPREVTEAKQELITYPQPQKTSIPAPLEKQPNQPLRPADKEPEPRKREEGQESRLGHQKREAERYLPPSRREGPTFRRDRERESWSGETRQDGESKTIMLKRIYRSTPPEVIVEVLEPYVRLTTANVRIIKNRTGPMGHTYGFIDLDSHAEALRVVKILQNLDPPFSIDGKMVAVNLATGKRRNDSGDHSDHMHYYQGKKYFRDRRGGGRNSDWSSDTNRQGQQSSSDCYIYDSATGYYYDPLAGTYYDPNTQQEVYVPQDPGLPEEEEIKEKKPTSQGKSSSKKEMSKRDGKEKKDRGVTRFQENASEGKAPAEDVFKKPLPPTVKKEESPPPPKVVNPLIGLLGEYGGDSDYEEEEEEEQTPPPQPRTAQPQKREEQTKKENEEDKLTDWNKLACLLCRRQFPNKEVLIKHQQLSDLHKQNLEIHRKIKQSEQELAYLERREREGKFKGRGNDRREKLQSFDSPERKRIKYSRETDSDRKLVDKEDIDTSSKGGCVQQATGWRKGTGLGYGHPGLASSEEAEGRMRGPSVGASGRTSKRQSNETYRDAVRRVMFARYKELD
inactive: saracatinib -0.032 | sotrastaurin -0.077 | alvocidib -0.073 | Tubastatin A -0.077 | [1] 0.247 | [3] 0.044 | filanesib -0.067 | zotarolimus 0.064 | idasanutlin 0.101 | alisertib -0.431 | [4] -0.02 | gefitinib -0.007 | [5] 0.005 | lapatinib 0.121 | pictilisib -0.044

SERINC1 (UniProt Q9NRX5)
inactive: saracatinib 0.093 | sotrastaurin -0.053 | Tubastatin A -0.128 | [2] -0.008 | defactinib 0.031 | rucaparib -0.095 | [1] -0.088 | encorafenib -0.062 | [6] 0.055 | [3] 0.073 | filanesib -0.146 | idasanutlin 0.233 | alisertib 0.073 | [4] -0.208 | gefitinib -0.266 | [5] -0.167 | lapatinib -0.227

RPS6KA5 (UniProt O75582)
Sequence of UniProt O75582 (O75582 whole entry, looked up): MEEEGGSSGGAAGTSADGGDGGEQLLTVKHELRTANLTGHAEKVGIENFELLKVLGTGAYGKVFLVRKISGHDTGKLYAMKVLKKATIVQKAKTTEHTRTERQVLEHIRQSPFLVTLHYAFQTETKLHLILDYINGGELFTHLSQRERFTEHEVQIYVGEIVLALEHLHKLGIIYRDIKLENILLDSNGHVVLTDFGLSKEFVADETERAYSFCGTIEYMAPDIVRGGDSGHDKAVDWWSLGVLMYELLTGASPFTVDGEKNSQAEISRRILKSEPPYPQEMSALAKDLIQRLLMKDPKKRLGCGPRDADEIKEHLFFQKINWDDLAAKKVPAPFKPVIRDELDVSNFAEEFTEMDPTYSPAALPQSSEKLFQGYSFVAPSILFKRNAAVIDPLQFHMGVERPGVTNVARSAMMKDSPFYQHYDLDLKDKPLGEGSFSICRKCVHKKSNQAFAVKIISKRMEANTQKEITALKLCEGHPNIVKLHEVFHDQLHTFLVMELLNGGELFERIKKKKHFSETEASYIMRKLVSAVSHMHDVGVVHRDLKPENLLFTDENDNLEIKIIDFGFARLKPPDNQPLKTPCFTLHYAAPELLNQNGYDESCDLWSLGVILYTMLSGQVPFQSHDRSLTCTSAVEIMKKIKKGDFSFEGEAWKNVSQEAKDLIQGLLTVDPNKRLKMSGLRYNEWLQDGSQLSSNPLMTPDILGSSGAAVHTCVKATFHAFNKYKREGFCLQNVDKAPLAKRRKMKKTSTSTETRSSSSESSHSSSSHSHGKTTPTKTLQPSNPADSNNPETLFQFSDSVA
inactive: [2] 0.083 | rucaparib 0.135 | encorafenib 0.148 | [3] -0.276 | alisertib -0.076 | [4] -0.185 | [5] 0.131 | lapatinib 0.057

RICTOR isoform 3 (UniProt Q6R327)
active: sotrastaurin 0.708
inactive: saracatinib 0.087 | Tubastatin A 0.092 | [2] 0.114 | rucaparib -0.128 | [1] 0.154 | encorafenib 0.068 | filanesib -0.028 | idasanutlin -0.066 | [4] 0.003 | gefitinib 0.059 | lapatinib 0.186 | pictilisib -0.062
